Test results taken from PubChem BioAssay (NCATS).
Results filed as inconclusive are left out. Activity calls are given as the source filed them. Calls come from the whole dose curve; as a rule, active = well fitted inhibition curve with a large enough effect; inconclusive = small, poorly fitted or top-dose-only effect; inactive = flat fitted curve, though single readings scatter. Numbered stars: 1 amine (or outer) side, 2 acyl side, 3 side chain; on linkers, the order of the positions; unused ones are H or OH. Bridge positions count the residues as written; N and C are the ends. Square brackets hold non-standard residues; d marks the D form. Peptide text beside a SMILES is read from it. I, II: the chains in the order shown. Actinocin(9to1) = Cc1c2oc3c(C)ccc(C(=O)[*:1])c3nc-2c(C(=O)[*:2])c(N)c1=O; NMeV = CN[C@H](C(=O)O)C(C)C; Sar = CNCC(=O)O

How the values were obtained:
Test in all cases: qHTS profiling for inhibitors of Plasmodium falciparum proliferation (AID 504749); note: nearly all actives have a fitted effect of over 60% in size
Conditions in all cases: P. falciparum in erythrocytes, SYBR Green DNA, 72 h; series mostly up to 28.7 µM
CP329 = test system: CP329
Outline: (§1)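 In a 72 h erythrocytic culture (37 C, humidified, 5% CO2) at 2.5% hematocrit and 0.3% starting parasitemia, compounds were tested; SYBR Green I in detergent lysis buffer stained parasite DNA overnight.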

CP335 = test system: CP335
Outline: as §1

DFO2036 = test system: DFO2036
Outline: as §1

DIV14 = test system: DIV14
Outline: as §1

DIV17 = test system: DIV17
Outline: as §1

DIV30 = test system: DIV30
Outline: as §1

Dd2 = test system: Dd2
Outline: as §1

ECU = test system: ECU
Outline: as §1

FAB9 = test system: FAB9
Outline: as §1

GB4 = test system: GB4
Outline: as §1

Measured: Potency
Potency is the fitted concentration of half-maximal effect.

NCCCC[C@H](N[C@@H](CCc1ccccc1)C(=O)O)C(=O)N1CCC[C@H]1C(=O)O
inactive: all assays above

CCCCOc1ccc(C(=O)CCN2CCCCC2)cc1
inactive: all assays above

O=c1ccc2ccccc2o1
inactive: all assays above

CCOc1ccc(NC(=O)CC(C)O)cc1 (stereo not given)
inactive: all assays above

CCCCCCC[N+](CC)(CC)CCCCc1ccc(Cl)cc1
active: CP329 1.81 µM | CP335 1.81 µM | DFO2036 1.78 µM | DIV14 0.809 µM | DIV17 0.809 µM | DIV30 2.28 µM | Dd2 2 µM | ECU 1.58 µM | FAB9 3.55 µM | GB4 0.721 µM

C[C@]12CCC(=O)C=C1CC[C@H]1[C@@H]3CC[C@](O)(C(=O)CO)[C@@]3(C)C[C@H](O)[C@@]12F
inactive: all assays above

C1CCc2nnnn2CC1
inactive: all assays above

CCCCC(CC)CN=C(N)NC(N)=NCCCCCCN=C(N)NC(N)=NCC(CC)CCCC (stereo not given)
active: CP329 1.51 µM | CP335 1.51 µM | DFO2036 3.16 µM | DIV14 1.35 µM | DIV17 1.2 µM | DIV30 1.2 µM | Dd2 2 µM | ECU 1.12 µM | FAB9 1.78 µM | GB4 1.51 µM

CCOC(=O)n1ccn(C)c1=S
inactive: all assays above

CCCn1c(=O)[nH]c(=O)c2[nH]cnc21
inactive: all assays above

CN1C(CCl)Nc2cc(Cl)c(S(N)(=O)=O)cc2S1(=O)=O (stereo not given)
inactive: all assays above

COc1cc(C(=S)N2CCOCC2)cc(OC)c1OC
inactive: all assays above

CCCCCCc1ccc(O)cc1O
inactive: all assays above

CC(=O)N(O)CCCCCNC(=O)CCC(=O)N(O)CCCCCNC(=O)CCC(=O)N(O)CCCCCN
inactive: all assays above

CCCCCCCCCCCCCCCC[N+](C)(C)CC
active: CP329 4.78 µM | CP335 4.78 µM | DFO2036 2.82 µM | DIV14 7.57 µM | DIV17 7.57 µM | DIV30 5.36 µM | Dd2 6.31 µM | ECU 5.01 µM | FAB9 7.94 µM | GB4 3.79 µM

NCCc1ccn[nH]1
inactive: all assays above

C[C@H](O)C(=O)Nc1c(I)c(C(=O)NC(CO)CO)c(I)c(C(=O)NC(CO)CO)c1I
inactive: all assays above

N[C@@H](Cc1cnc[nH]1)C(=O)O
inactive: all assays above

O=C(O)c1cc2cc(Cc3cccnc3)ccc2o1
inactive: all assays above

Cc1c(F)c(N2CCNC(C)C2)cc2c1c(=O)c(C(=O)O)cn2C1CC1 (stereo not given)
inactive: all assays above

NC(CO)(CO)CO
inactive: all assays above

O=C(O)CNC(=O)c1ccccc1
inactive: all assays above

CCN(CC)C(=O)/C(C#N)=C/c1cc(O)c(O)c([N+](=O)[O-])c1
active: Dd2 0.447 µM
inactive: all other assays above

Cc1ccnc(NS(=O)(=O)c2ccc(N)cc2)n1
inactive: all assays above

Cc1c2oc3c(C)ccc(C(=O)N[C@@H]4C(=O)N[C@H](C(C)C)C(=O)N5CCC[C@H]5C(=O)N(C)CC(=O)N(C)[C@@H](C(C)C)C(=O)O[C@@H]4C)c3nc-2c(C(=O)N[C@@H]2C(=O)N[C@H](C(C)C)C(=O)N3CCC[C@H]3C(=O)N(C)CC(=O)N(C)[C@@H](C(C)C)C(=O)O[C@@H]2C)c(N)c1=O (I: T[dV]P[Sar][NMeV] / II: T[dV]P[Sar][NMeV]; ester I:1-I:C, II:1-II:C; linker I:N-II:N via Actinocin(9to1))
active: CP329 0.006 µM | CP335 0.0019 µM | DFO2036 0.0032 µM | DIV14 0.0038 µM | DIV17 0.0054 µM | DIV30 0.0076 µM | Dd2 0.0045 µM | ECU 0.0032 µM | FAB9 0.0112 µM | GB4 0.0048 µM

OCc1ccccc1O
inactive: all assays above

Cc1c(C(N)=O)cc([N+](=O)[O-])cc1[N+](=O)[O-]
inactive: all assays above

N[C@H](CO)C(=O)O
inactive: all assays above

COC(=O)[C@@H]1CC2=CC(=O)CC[C@]2(C)[C@@]23O[C@@H]2C[C@@]2(C)[C@@H](CC[C@@]24CCC(=O)O4)[C@H]13
inactive: all assays above

O=C(Nc1ccc(Cl)c(Cl)c1)C1CC1
inactive: all assays above

CCOC(=O)OC(C)OC1=C(C(=O)Nc2ccccn2)N(C)S(=O)(=O)c2ccccc21 (stereo not given)
inactive: all assays above

CCN1CCCC1=O
inactive: all assays above

CC1=C(C(=O)OC(C)C)C(c2cccc([N+](=O)[O-])c2)C(C(=O)OC2CN(C(c3ccccc3)c3ccccc3)C2)=C(N)N1 (stereo not given)
active: CP329 6.01 µM | CP335 4.78 µM | DFO2036 7.08 µM | DIV14 7.57 µM | DIV17 9.53 µM | Dd2 11.2 µM | ECU 7.08 µM | GB4 6.01 µM

CCn1cc(C(=O)O)c(=O)c2cnc(N3CCCC3)nc21
inactive: all assays above

COc1c(C)c2c(c(O)c1C/C=C(\C)CCC(=O)O)C(=O)OC2
active: CP329 6.42 µM | CP335 3.22 µM | DFO2036 2.51 µM | DIV14 6.42 µM | DIV17 6.42 µM | DIV30 5.1 µM | Dd2 3.55 µM | ECU 5.01 µM | GB4 5.1 µM

O=C1[C@H]2CCCC[C@H]2C(=O)N1CCCCN1CCN(c2nsc3ccccc23)CC1
not listed: DIV14 | DIV17 | GB4
inactive: all other assays above

c1ccc(OCc2ccc(CCCN3CCOCC3)cc2)cc1
active: DIV14 8.49 µM | DIV17 6.75 µM
inactive: CP329 | CP335 | DFO2036 | FAB9
